According to PubChem BioAssay (NCI):
The panel holds about 83,000 compounds, 20% with a hit somewhere; the sample as a whole holds those more often.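 Note: values are percent growth. 100 is the growth of untreated cells, values between 100 and 0 indicate rising inhibition; between -100 and 0 indicates cell death.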 Unmarked numbers belong to inactive results. Activity calls are given as the source filed them. The calls were made as follows: active = growth percent below 10; inactive = the rest.

Assays:
Assay in all cases: NCI-60 one-dose screen, 48 h (100 = growth as untreated, 0 = no growth, -100 = all killed)
SR leukemia = details: 10 µM unless noted
RPMI-8226 leukemia = details: 10 µM unless noted
OVCAR-8 ovarian = details: 10 µM unless noted
OVCAR-5 ovarian = details: 10 µM unless noted
OVCAR-4 ovarian = details: 10 µM unless noted
SK-OV-3 ovarian = details: 10 µM unless noted
IGROV1 ovarian = details: 10 µM unless noted
OVCAR-3 ovarian = details: 10 µM unless noted
NCI/ADR-RES ovarian = details: 10 µM unless noted
T-47D breast = details: 10 µM unless noted
BT-549 breast = details: 10 µM unless noted
MDA-MB-435 melanoma = details: 10 µM unless noted
SW-620 colon = details: 10 µM unless noted
MCF7 breast = details: 10 µM unless noted
HCT-116 colon = details: 10 µM unless noted
HCC-2998 colon = details: 10 µM
KM12 colon = details: 10 µM unless noted
HS 578T breast = details: 10 µM

Compound | growth (SR leukemia) | growth (RPMI-8226 leukemia) | growth (OVCAR-8 ovarian) | growth (OVCAR-5 ovarian) | growth (OVCAR-4 ovarian) | growth (SK-OV-3 ovarian) | growth (IGROV1 ovarian) | growth (OVCAR-3 ovarian) | growth (NCI/ADR-RES ovarian) | growth (T-47D breast) | growth (BT-549 breast) | growth (MDA-MB-435 melanoma) | growth (SW-620 colon) | growth (MCF7 breast) | growth (HCT-116 colon) | growth (HCC-2998 colon) | growth (KM12 colon) | growth (HS 578T breast)
CC(C)(C)c1cnc(CSc2cnc(NC(=O)C3CCNCC3)s2)o1 | 0.401% (active) | -8.04% (active) | 5.71% (active) | 14.9% | 9.94% (active) | 6.31% (active) | 9.86% (active) | 20.2% | 53% | -7.81% (active) | 0.761% (active) | -58.7% (active) | 5.06% (active) | 3.72% (active) | 2.22% (active) | 0.238% (active) | 3.58% (active) | 
CC(=O)C1=C(C)NC(SCc2nnc(-c3ccc(C)cc3)o2)=NC1c1ccc(F)cc1 (centres undefined) | 80.9% | 83.7% | 97% | 89.6% | 108% | 108% | 89% | 105% |  | 74.4% | 86.1% | 107% | 110% | 95.4% | 93.6% | 104% | 100% | 112%
Cc1cc2c(F)c(Oc3ncnn4cc(OC[C@@H](C)OC(=O)[C@H](C)N)c(C)c34)ccc2[nH]1 | 18.5% | 47.1% | 61.7% | 25.8% | 65.5% | 73.9% | 20.8% | 81.1% | 90.5% | 70.5% | 80.8% | 28.6% | 20.3% | 39.6% | 19.3% | 37.5% |  | 
CCN1CCN(c2nc(C)cc(N(CCCNc3ccnc4cc(Cl)ccc34)Cc3ccc4c(c3)OCO4)n2)CC1 | -45.2% (active) | -41.9% (active) | -12.4% (active) | 51.6% | 2.74% (active) | 33.3% | 0.209% (active) | -28.3% (active) |  | -60.9% (active) | -53.1% (active) | -86.8% (active) | -32.3% (active) | 7.69% (active) |  | -40.3% (active) | 23.7% | -44.8% (active)
O=C(NO)c1ccc(Cn2c(=O)n(CCc3ccccc3)c(=O)c3ccccc32)cc1 | 20% | 25.8% | 20.2% | 76.5% | 19.2% | 26.3% | 41% | 13.8% |  | 29% | 52.4% | 19.1% | 20.9% | 27.9% | 4.18% (active) | 62.5% | 25.2% | 68.9%
CSc1nc2ncnc(SC)c2[nH]1 | 90.3% | 106% | 103% | 102% | 101% | 79.3% | 114% | 115% |  | 105% | 93.3% | 100% | 109% | 93.1% | 81.4% | 113% | 106% | 105%
CCN(CC)CCCC(C)Nc1cc(-c2ccc(C(F)(F)F)cc2)c(C#N)c2nc3ccccc3n12 (centres undefined) | -17.4% (active) | -19.9% (active) | 11.8% | 11.7% | -27.9% (active) | 74.3% | 26.1% | 93.5% |  | -8.16% (active) | -10.7% (active) | -64.8% (active) | 12.2% | 14.1% | 3.28% (active) | 16.6% | 36.5% | -19.1% (active)
COc1c(OCCCN2CCOCC2)ccc2c3n(c(=NC(=O)c4cnc(N)nc4)nc12)CCN3 | 5.24% (active) | 11.3% | 15.7% | 14% | 7.97% (active) | -31.8% (active) | -22% (active) | 4.64% (active) | 22.7% | -24% (active) | -5.84% (active) | 4.22% (active) | 20.5% | 11.9% | 13.8% | -15.7% (active) |  | 
COc1cc2cc(NCc3ccc(Cl)cc3)nc(C)c2cc1OC | 18.7% | 14.3% | 40.9% | 41.2% | 82.3% | 68% | 43% | 49.4% |  | 47.1% |  | 10.9% | 19.3% | 51.8% | 8.8% (active) | 27.2% |  | 70.5%
Nc1c(Cl)cccc1[N+](=O)[O-] | 104% | 100% | 102% | 102% | 111% | 108% | 112% | 111% |  |  | 114% | 105% | 94.6% | 99.1% | 112% | 105% | 107% | 87.8%
Cc1cc([C@@H](C)Nc2ccccc2C(=O)O)c2nc(N3CCOCC3)cc(=O)n2c1 | 25% | 71.8% | 45.6% | 51.8% | 77.3% | -13.2% (active) | -4.69% (active) | 31.1% | 58.1% | -27.6% (active) | 22.3% | 58% | 35% | 16.4% | 23% | 60.1% | 57% | 
Cn1ccnc1C(=O)/C=C/c1ccc(CC(=O)Nc2ccc(Br)cc2)cc1 | 3.22% (active) | 8.13% (active) | 3.98% (active) | 21.8% | 43.2% | 54.6% | 11.3% | 11.1% | 16.3% | 4.43% (active) | 12.1% | 45.6% | 4.81% (active) | 12% | 12% | 15.3% | 4.87% (active) | 
CC[C@@H]1C(=O)N(C)c2cnc(Nc3ccc(C(=O)NC4CCN(C)CC4)cc3OC)nc2N1C1CCCC1 | -20.7% (active) | -40.6% (active) | 21.4% | 17.3% | 35.3% | -64.3% (active) | -0.189% (active) | 13.1% | 24% | -7.47% (active) | 17.5% | 2.22% (active) | 12.3% | 7.63% (active) | 0.114% (active) | -28.6% (active) |  | 
COc1cc2ncnc(Nc3ccc(O)cc3)c2cc1OC | 27.1% | 97.2% | 70.7% | 59.2% | 88.1% | 5.29% (active) | 38.2% | 87.4% | 91.3% | 53.9% | 80% | 91.6% | 112% | 90.4% | 75.3% | 100% | 89.7% | 
O=C(Nc1ccc(N=Nc2ccccc2)cc1)c1cccc2ccccc12 | 23.3% | 66.1% | 78.7% | 92.5% | 75.8% | 64.5% | 80.4% | 37.1% |  | 66.3% | 53.5% | -17.2% (active) | 40% | 42% | 36.1% | 78.5% | 47.7% | 72.6%
O=C(Nc1ccc(Nc2ncnc3sc4c(c23)CCOC4)cc1)Nc1ccc(Cl)c(C(F)(F)F)c1 | 83% | 80.8% | 109% | 89.2% | 131% | 95.3% | 79.5% | 87.2% | 94.7% | 81.8% | 89.1% | 99.1% | 121% | 90.5% | 77.5% | 106% | 86.4% | 
COc1ccc(C(=O)c2cc(OC)c(OC)c(OC)c2)cc1/C=C/C(=O)c1ccc(F)cc1 | 3.26% (active) | 23.3% | 53.3% | 1.82% (active) | 77.8% | 93.5% | 91.7% | 61.4% |  | 67.3% | 81.2% | 60.5% | 9.38% (active) | 19.6% | 1.33% (active) | 97.1% | 39.8% | 98%
CC/C(=C(/c1ccc(Cl)cc1)c1ccc(OCCN2CCCCC2)cc1)c1ccc(Cl)cc1 | 5.18% (active) | 76.3% | 81.4% | 79.9% | 63.9% | 83.7% | 91.7% | 78.7% | 84.9% | 43.9% | 85.9% | 86.4% | 65.2% | 26.6% | 61.3% | 89.4% | 69.2% | 
